Here are results for 38 molecules from PubChem BioAssay (EPA / NIEHS).

Values joined by “and” are separate entries in the source; they are usually repeats but may differ in a detail not shown here. Equal entries are not always repeated. A structure can be active in one record and inactive in another. Active and inactive are the calls of the source. Rule for the calls: active = hit-call score of the fitted dose curve at least 0.9, where 1 is the maximum; inactive = score below 0.9.

Read-out in the test: Matrix Metallopeptidase 1 (MMP1), MMP1 (gene 4312)
Put plainly: BSK_BF4T_MMP1: BioMAP Diversity Plus: BF4T Assay for Matrix Metallopeptidase 1 (MMP1) Biomarker Activity (AID 2284270). The settings on record: primary human bronchial epithelial cells with fibroblasts. How it is done: BSK_BF4T is a cell-based, multiplexed-readout assay that uses bronchial epithelial cells and dermal fibroblasts, a human vascular primary cell, with measurements taken at 24 hours after chemical dosing in a microplate: 96-well plate.BSK_BF4T_MMP1 is an assay component measured in the BSK_BF4T assay. It measures MMP-1 antibody related to regulation of gene expression using ELISA technology.Data from the assay component BSK_BF4T_MMP1 was analyzed at the endpoint, BSK_BF4T_MMP1, in the positive analysis fitting direction relative to DMSO as the negative control and baseline of activity. Using a type of binding reporter, gain or loss-of-signal activity can be used to understand protein changes. To generalize the intended target to other relatable targets, this assay endpoint is annotated to the 'protease' intended target family, where the subfamily is 'matrix metalloproteinase'.
The levels of cell surface (or secreted, indicated by the prefix "s") biomarker endpoints were measured by ELISA. Overt cytotoxicity to cells in confluent adherent cultures (all systems other than the BT system) was assessed by measuring total protein levels using sulforhodamine B (SRB) staining in parallel cultures at the time of biomarker measurements, indicated as SRB endpoints. For proliferation assays for adherent cell types, individual cell types are cultured at sub-confluence and relative cell numbers quantified by SRB staining at time points optimized for each system (48 h: 3C and CASM3C systems; 72 h: BT and HDF3CGF systems; 96 h: SAg system). SRB was performed by staining cells with 0.1% SRB after fixation with 10% TCA and reading wells at 560 nm.Viability and proliferation of PBMC (T cells) was quantified by Alamar Blue reduction for the SAg and BT systems. For PBMC viability (referred to as PBMC Cytotoxicity within the assay endpoint names), cells were plated (75,000/well in a 96-well plate) and then chemical samples added for 1 h before addition of activators, SEB and TSST-1 (20 ng/mL final concentration each). Cells were incubated for 90 h. Then, Alamar Blue (20 uL/well) (Invitrogen, Cat DAL1100) was added for 6 h, and the plates were read with a fluorescence microplate reader at 546/580 nm (excitation/emission). For PBMC proliferation, cells were plated and activated as above but incubated for only 16 h prior to addition of Alamar Blue. Plates were read after 6 h.
Consider `O=S(=O)(OCC(F)(F)F)C(F)(F)C(F)(F)C(F)(F)C(F)(F)F`, for which the result was inactive. For the molecule `NC(=O)C(F)(F)C(F)(F)C(F)(F)C(F)(F)C(F)(F)C(F)(F)C(F)(F)F`, the outcome was inactive.

`O=C(Cl)C(F)(F)C(F)(F)C(F)(F)C(F)(F)C(F)(F)C(F)(F)C(F)(F)F`: the outcome was inactive and the half-maximal activity concentration (AC50) is 19.9 µM (active). With `CN(C(=O)C(F)(F)C(F)(F)C(F)(F)F)[Si](C)(C)C`, the result was inactive. Still for that read-out and setting: next, `FC(F)(F)C(F)(F)C(F)(F)C(F)(F)C(F)(F)C(F)(F)C(F)(F)CCI`: “inactive”; `O=C(F)C1(F)C(F)(F)C(F)(F)C(F)(F)C(F)(F)C1(F)F`: “inactive”.

As for `C=C(C)C(=O)OCC(F)(F)C(F)(F)C(F)(F)C(F)F`, the outcome was inactive. `NC(=O)C(F)(F)C(F)(F)C(F)(F)C(F)(F)C(N)=O`: the outcome was inactive. As for `OCC(O)CC(F)(F)C(F)(F)C(F)(F)C(F)(F)C(F)(F)C(F)(F)C(F)(F)C(F)(F)F` (stereo not given), the outcome was inactive.

As to `NC(O)(C(F)(F)F)C(F)(F)F`, the outcome was inactive. On the same count and under the same terms, the result for `OCC(F)(F)C(F)(F)C(F)(F)C(F)(F)C(F)(F)C(F)(F)C(F)(F)C(F)(F)CO` reads “inactive”. Consider `C=CC(=O)OCC(F)(F)C(F)(F)C(F)(F)COC(=O)C=C`, for which the outcome was inactive and the concentration at half-maximal activity (AC50) is 50.2 µM (active). In the case of `NCC(F)(F)C(F)(F)C(F)(F)C(F)(F)C(F)(F)C(F)(F)C(F)(F)C(F)(F)F`, the result was inactive.

`O=C(O)CCC(F)(F)C(F)(F)C(F)(F)C(F)(F)C(F)(F)C(F)(F)C(F)(F)F`: the outcome was inactive. In the case of `O=C(O)C(F)(F)C(F)(F)C(F)(F)C(F)(F)C(F)(F)C(F)(F)C(F)F`, the result was inactive.

As to `O=C(O)C(F)(F)OC(F)(F)C(F)(F)OC(F)(F)C(F)(F)OC(F)(F)F`, the result was inactive. Still for that read-out and setting: next, `O=C(Cl)C(F)(F)C(F)(F)C(F)(F)C(F)(F)C(F)(F)C(F)(F)F`: “inactive”. On to `OC(O)C(F)(F)C(F)(F)F`, for which the outcome was inactive. Regarding `COC(F)(C(F)F)C(F)(F)F` (stereo not given), the result was inactive. In the case of `OCCCCC(F)(F)C(F)(F)C(F)(F)C(F)(F)F`, the outcome was inactive. With `CO[Si](C)(CCC(F)(F)C(F)(F)C(F)(F)C(F)(F)C(F)(F)C(F)(F)F)OC`, the outcome was inactive. Consider `O=C(O)CCC(F)(F)C(F)(F)C(F)(F)F`, for which the result was inactive. Turning to `CNS(=O)(=O)C(F)(F)C(F)(F)C(F)(F)C(F)(F)C(F)(F)C(F)(F)C(F)(F)C(F)(F)F`, the outcome was inactive. In the case of `OCCCC(F)(F)C(F)(F)C(F)(F)C(F)(F)C(F)(F)C(F)(F)C(F)(F)C(F)(F)F`, the AC50 is 49 µM (active) and 45.1 µM (active). As to `CCOC(=O)CC(=O)C(F)(F)C(F)(F)F`, the outcome was inactive. Regarding `O=C(O)C(F)(F)C(F)(F)C(F)(F)OC(F)(C(F)(F)F)C(F)(F)F`, the result was inactive.

Take `OCC(F)(F)C(F)(F)C(F)(F)CO`: the result was inactive.

As for `NCC(F)(F)C(F)(F)C(F)(F)C(F)(F)C(F)(F)C(F)(F)F`, the result was inactive. For `NC(=O)C(F)(F)C(F)(F)C(F)(F)C(F)F`, the result was inactive. For the molecule `FC(F)(F)C(F)(F)C(F)(F)C(F)(F)C(F)(F)C(F)(F)CC[Si](Cl)(Cl)Cl`, the outcome was inactive. With `OCC(O)CC(F)(F)C(F)(F)C(F)(F)C(F)(F)F` (stereo not given), the result was inactive. With `C=CC(=O)OCC(F)(F)C(F)(F)C(F)(F)C(F)(F)C(F)(F)C(F)(F)C(F)(F)C(F)F`, the outcome was inactive.

For the molecule `FC(F)(F)C(F)(F)C(F)(F)CC1CO1` (stereo not given), the result was inactive. For the molecule `O=C(O)C(F)(F)C(F)(F)C(F)(F)C(=O)O`, the result was inactive. Turning to `NC(=O)C(F)(F)C(F)(F)C(F)(F)F`, the result was inactive.

Consider `O=S(=O)(O)CCC(F)(F)C(F)(F)C(F)(F)C(F)(F)F`, for which the result was inactive. Regarding `O=S(=O)(O)CCC(F)(F)C(F)(F)C(F)(F)C(F)(F)C(F)(F)C(F)(F)C(F)(F)C(F)(F)F`, the outcome was inactive. In the case of `C[Si](Cl)(Cl)CCC(F)(F)C(F)(F)C(F)(F)C(F)(F)C(F)(F)C(F)(F)F`, the result was inactive.

One may read the AC50 as the concentration at which the activity in the assay is half-maximal.
